Results reported in the supplement of paper PMC11732987, “Enantioselective OTUD7B fragment discovery through chemoproteomics screening and high-throughput optimisation” (Communications Chemistry, 2025).

Columns and labels:
Test in all cases: log2 ratio of Biotin-Ahx-Ub-VS probe labelling (fragment/DMSO); higher = less target engagement (more negative = stronger competition), active = hit call of the paper (q ≤ 0.05, log2 ratio ≤ -1)
Conditions in all cases: compound concentration: 200 uM; treatment time: 3 h
ALG13 = target: T1, ALG13 (UniProt Q9NP73)
T1 sequence (whole entry): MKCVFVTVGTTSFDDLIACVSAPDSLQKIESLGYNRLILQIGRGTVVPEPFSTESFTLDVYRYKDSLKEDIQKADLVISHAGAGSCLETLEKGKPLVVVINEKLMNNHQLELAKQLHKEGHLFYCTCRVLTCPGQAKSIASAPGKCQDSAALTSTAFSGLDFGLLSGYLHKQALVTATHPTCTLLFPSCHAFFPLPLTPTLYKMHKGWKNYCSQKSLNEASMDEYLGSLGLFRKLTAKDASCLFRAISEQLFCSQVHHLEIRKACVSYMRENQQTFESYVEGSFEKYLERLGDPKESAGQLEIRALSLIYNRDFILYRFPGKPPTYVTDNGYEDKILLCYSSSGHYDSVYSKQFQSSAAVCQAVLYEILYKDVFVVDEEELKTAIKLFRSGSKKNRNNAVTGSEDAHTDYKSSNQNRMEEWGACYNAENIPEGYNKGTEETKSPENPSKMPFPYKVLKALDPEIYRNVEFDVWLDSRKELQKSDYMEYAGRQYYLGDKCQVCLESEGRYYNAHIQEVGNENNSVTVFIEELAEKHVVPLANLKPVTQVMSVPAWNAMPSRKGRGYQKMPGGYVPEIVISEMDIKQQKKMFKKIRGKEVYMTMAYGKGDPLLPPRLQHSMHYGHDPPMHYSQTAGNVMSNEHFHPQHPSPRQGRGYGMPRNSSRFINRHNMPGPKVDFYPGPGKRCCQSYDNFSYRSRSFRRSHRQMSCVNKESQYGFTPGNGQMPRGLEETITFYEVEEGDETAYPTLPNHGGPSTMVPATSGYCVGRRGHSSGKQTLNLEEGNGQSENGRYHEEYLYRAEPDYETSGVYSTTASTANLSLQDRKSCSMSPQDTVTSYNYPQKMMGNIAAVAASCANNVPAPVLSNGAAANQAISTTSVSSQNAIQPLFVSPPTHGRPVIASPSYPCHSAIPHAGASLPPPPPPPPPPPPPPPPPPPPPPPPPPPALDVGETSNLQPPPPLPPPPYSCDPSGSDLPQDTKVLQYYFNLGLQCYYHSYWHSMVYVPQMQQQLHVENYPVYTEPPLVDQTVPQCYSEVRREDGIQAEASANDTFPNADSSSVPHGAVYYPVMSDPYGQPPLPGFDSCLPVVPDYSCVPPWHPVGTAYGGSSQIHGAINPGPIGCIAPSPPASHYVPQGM
Method in brief: (§1)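 Triplicate samples of HEK293T lysate, 495 µg each, received fragment at 200 µM or vehicle for 3 h, followed by Biotin-Ahx-Ub-VS (0.5 µM final) for 1 h. After NeutrAvidin enrichment of labelled DUBs and LysC/trypsin digestion, peptides were run by diaPASEF LC-MS/MS. The values are average log2 fragment/vehicle ratios from global-median-normalised Spectronaut label-free quantities, tested by unpaired t-test on proteins having ≥2 unique peptides.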

ATXN3 = ATXN3 (UniProt P54252)
Sequence of ATXN3 (P54252 whole entry): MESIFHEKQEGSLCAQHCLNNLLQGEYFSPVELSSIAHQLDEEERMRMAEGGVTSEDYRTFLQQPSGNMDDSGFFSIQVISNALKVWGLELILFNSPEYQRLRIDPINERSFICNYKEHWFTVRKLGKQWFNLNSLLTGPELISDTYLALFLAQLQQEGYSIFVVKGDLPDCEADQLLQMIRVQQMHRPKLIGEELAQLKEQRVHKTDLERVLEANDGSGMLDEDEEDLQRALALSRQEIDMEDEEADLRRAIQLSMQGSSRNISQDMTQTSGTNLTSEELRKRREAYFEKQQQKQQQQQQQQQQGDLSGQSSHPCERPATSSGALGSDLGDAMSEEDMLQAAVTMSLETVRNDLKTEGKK
Method in brief: as §1

BAP1 = target: T2, BAP1 (UniProt Q92560)
T2 sequence (whole entry): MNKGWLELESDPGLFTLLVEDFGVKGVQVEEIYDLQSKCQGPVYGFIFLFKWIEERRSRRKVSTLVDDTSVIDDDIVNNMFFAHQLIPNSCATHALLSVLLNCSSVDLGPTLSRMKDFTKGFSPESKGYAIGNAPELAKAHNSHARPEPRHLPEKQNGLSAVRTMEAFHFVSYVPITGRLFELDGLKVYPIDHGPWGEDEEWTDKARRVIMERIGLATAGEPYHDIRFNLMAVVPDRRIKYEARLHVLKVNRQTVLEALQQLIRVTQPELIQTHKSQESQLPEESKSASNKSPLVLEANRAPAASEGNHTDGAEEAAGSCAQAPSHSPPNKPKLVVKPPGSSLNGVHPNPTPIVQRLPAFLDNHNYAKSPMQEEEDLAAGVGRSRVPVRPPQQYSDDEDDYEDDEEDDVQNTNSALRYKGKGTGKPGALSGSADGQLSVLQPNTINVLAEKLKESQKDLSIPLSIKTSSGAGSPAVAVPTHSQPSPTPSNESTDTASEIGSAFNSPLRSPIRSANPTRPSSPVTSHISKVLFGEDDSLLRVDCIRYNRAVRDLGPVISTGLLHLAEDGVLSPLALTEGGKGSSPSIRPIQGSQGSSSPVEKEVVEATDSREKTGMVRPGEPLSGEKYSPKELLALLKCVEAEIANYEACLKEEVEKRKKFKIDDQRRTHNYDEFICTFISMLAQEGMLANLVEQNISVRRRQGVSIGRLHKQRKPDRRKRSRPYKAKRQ
Method in brief: as §1

EIF3F = EIF3F (UniProt O00303)
Sequence of EIF3F (O00303 whole entry): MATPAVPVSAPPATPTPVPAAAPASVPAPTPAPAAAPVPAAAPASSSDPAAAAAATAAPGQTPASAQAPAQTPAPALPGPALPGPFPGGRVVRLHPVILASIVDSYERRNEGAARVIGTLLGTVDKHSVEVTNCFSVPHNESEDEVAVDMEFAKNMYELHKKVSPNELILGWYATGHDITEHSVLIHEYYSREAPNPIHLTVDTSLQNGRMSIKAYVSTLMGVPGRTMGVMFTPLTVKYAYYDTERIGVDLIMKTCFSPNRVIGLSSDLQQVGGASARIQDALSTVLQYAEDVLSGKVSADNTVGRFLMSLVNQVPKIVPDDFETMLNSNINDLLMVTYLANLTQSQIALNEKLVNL
Method in brief: as §1

EIF3H = EIF3H (UniProt O15372)
Sequence of EIF3H (O15372 whole entry): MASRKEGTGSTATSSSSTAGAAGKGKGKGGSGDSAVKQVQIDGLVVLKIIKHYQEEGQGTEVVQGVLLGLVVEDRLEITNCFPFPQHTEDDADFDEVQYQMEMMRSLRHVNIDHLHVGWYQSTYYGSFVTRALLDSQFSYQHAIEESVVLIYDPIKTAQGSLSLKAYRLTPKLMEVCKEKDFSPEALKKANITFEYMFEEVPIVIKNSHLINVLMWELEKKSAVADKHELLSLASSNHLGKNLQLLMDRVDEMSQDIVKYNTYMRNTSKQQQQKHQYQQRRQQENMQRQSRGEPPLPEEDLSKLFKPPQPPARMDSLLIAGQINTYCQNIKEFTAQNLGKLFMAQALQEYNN
Method in brief: as §1

FAM105A = target: T3, FAM105A (UniProt Q9NUU6)
T3 sequence (whole entry): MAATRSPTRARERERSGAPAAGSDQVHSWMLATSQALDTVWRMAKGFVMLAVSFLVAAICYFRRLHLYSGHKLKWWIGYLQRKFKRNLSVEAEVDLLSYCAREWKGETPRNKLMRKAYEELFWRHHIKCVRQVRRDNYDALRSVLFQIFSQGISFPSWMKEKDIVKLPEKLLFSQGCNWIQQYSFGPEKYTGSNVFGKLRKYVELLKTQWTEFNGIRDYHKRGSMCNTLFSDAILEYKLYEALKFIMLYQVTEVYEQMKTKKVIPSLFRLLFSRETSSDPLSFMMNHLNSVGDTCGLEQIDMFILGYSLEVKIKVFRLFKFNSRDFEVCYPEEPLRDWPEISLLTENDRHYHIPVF
Method in brief: as §1

OTUB1 = OTUB1 (UniProt Q96FW1)
Sequence of OTUB1 (Q96FW1 whole entry): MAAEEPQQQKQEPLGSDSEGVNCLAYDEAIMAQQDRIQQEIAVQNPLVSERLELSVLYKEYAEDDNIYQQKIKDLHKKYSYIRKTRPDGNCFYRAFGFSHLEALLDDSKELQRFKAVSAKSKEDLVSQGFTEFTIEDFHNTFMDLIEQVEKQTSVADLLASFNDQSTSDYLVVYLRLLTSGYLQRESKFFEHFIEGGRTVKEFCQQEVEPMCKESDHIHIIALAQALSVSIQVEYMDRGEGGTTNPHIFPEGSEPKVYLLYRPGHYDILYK
Method in brief: as §1

OTUD4 = target: T4, OTUD4 (UniProt Q01804)
T4 sequence (whole entry): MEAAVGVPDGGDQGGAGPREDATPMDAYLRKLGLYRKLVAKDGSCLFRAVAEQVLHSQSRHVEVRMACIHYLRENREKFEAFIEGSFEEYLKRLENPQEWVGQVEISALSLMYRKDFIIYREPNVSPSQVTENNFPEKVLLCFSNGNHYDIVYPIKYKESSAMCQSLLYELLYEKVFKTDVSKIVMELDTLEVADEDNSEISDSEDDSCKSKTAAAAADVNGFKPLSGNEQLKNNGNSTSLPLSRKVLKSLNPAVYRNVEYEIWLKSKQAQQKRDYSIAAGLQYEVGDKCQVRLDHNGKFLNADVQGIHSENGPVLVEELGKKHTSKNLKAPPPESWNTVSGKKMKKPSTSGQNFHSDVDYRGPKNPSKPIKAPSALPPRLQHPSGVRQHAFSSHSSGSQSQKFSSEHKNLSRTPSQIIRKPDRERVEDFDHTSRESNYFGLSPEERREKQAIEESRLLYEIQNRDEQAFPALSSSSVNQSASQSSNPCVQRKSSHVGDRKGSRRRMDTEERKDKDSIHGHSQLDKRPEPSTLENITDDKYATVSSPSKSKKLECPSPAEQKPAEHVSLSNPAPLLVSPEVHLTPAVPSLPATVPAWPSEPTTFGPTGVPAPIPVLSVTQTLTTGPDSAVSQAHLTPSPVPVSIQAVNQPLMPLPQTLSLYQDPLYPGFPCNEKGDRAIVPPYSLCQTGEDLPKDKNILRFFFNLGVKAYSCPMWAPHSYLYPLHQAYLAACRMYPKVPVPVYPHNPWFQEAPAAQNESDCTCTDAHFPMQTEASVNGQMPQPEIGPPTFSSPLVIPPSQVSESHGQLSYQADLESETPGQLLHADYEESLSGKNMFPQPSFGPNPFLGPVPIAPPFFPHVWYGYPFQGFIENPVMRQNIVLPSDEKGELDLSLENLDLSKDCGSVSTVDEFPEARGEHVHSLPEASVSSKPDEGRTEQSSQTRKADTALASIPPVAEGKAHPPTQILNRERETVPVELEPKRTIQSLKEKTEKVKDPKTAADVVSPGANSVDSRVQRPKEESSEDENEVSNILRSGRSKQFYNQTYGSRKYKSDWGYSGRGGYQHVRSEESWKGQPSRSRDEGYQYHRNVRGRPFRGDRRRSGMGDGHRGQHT
Method in brief: as §1

OTUD5 = target: T5, OTUD5 (UniProt Q96G74)
T5 sequence (whole entry): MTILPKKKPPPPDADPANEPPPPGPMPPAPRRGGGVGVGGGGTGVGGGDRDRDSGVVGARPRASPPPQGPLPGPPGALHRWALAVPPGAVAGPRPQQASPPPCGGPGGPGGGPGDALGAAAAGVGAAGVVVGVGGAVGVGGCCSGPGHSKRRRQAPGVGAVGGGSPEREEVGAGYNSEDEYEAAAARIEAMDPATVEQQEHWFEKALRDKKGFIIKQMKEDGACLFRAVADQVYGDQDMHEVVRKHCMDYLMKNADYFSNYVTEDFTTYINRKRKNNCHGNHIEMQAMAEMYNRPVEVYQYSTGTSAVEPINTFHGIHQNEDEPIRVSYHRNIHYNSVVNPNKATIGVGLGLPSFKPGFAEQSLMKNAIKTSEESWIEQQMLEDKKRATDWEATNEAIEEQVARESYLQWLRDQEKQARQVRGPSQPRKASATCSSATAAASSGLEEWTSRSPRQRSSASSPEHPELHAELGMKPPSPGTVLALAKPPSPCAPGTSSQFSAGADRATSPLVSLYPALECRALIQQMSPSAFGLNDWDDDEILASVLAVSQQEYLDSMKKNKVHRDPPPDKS
Method in brief: as §1

Measured: log2 ratio of Biotin-Ahx-Ub-VS probe labelling

CNC(=O)C1CCN(C(=O)CCl)CC1
inactive: ALG13 0.0075 | ATXN3 -0.0902 | BAP1 -0.309 | EIF3F -0.0903 | EIF3H 0.232 | FAM105A 0.31 | OTUB1 -0.105 | OTUD4 0.0041 | OTUD5 -0.381
